The list is not random: actives were taken first. Their share in the collection is about 19%.
HT1080 IDH1KD tx: kills HT-1080 cells with IDH1 knockdown; HT-1080 IDH1 knockdown viability, ATP luminescence, 48 h; Potency, µM (titrated, usually from 46.1 µM), for the others: at the highest dose activity, negative = toxicity, actives largely listed as cytotoxic; actives 2% (n = 360,000); AID 686971;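 also: potency is read from the fitted curve at half-maximal effect; 0% = DMSO wells and -100% = cell-free medium wells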
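IDH1KD HT-1080 cells, 750/well, RPMI + 5% FBS; compound pinned after 2 h settling; 48 h, 37 °C; CellTiter-Glo luminescence; % activity normalised to DMSO and no-cell wells; curves fitted, classed by r2 and efficacy.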
TDP1 cell CPT: DT40-hTDP1 cell growth loss with CPT. actives 12% (n = 420,000). chicken DT40 Tdp1-/-;hTDP1 cells + 20 nM CPT, ATP luminescence, 48 h. Potency, µM (titrated, usually from 46.2 µM), inactives show at the top dose activity change, negative = growth inhibition, hits mostly inhibitors; also: potency is read from the fitted curve at half-maximal effect; nearly all actives have a fitted effect of over 55% in size
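Chicken DT40 Tdp1-/- cells complemented with human TDP1, 400 cells/well, exposed to compounds plus 20 nM camptothecin for at least 48 h at 37 C; viability read as ATP content by CellTiter-Glo luminescence.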
DT40 TDP1 no CPT: qHTS for Inhibitors of human tyrosyl-DNA phosphodiesterase 1 (TDP1): qHTS in cells in absence of CPT; Potency, µM (titrated, usually from 46.2 µM), for the others: top-dose activity change, negative = growth inhibition, hits mostly inhibitors; DT40 Tdp1-/- hTDP1 cells, no CPT, ATP luminescence, 48 h; actives 15% (n = 420,000); also: potency is read from the fitted curve at half-maximal effect; nearly all actives have a fitted effect of over 55% in size
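Stably hTDP1-transfected Tdp1-null chicken DT40 cells were treated with library compounds minus camptothecin and grown for at least 48 hr at 37 °C, after which cellular ATP was quantified by luminescence.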
HT1080-NT tox: kills 2HG-producing HT-1080-NT fibrosarcoma cells | Potency, µM (series often up to 46.1 µM), for the others: top-dose activity, negative = less viability, hits mostly cytotoxic | HT-1080-NT fibrosarcoma viability, CellTiter-Glo ATP luminescence, 48 h | actives 1.6% (n = 360,000) | AID 686970;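 also: NT is the 2HG producing partner of a matched IDH1 knockdown line; potency is read from the fitted curve at half-maximal effect; 0% = DMSO-treated cells and -100% = media-only wells without cells; nearly all actives have a fitted effect of over 55% in size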
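Read-out is CellTiter-Glo luminescence after 10 minutes at room temperature, following 48 hours' compound treatment of HT-1080-NT cells (750 cells/well, RPMI, 5% FBS, 37 degrees C).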
ELG1 DNA repair: blocks ELG1-dependent DNA repair in HEK293T cells; HEK293T ELG1-luciferase reporter, luminescence, 16 h; DNA damage induced by 5-fluorouridine; Potency, µM (series often up to 46.1 µM), inactives show at the top dose activity change, negative = inhibition, actives largely listed as inhibitors; actives 2.3% (n = 330,000); also: potency is read from the fitted curve at half-maximal effect; nearly all actives have a fitted effect of over 55% in size
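Overnight (16 hr) co-exposure of 2,000 cells/well to 5-fluorouridine and compound at 37 °C preceded detection. Luciferase was quantified via ONE-Glo luminescence; loss of signal denotes inhibition.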
IL-1B inflam inh: inhibitors of inflammasome signaling (IL-1 beta secretion); THP-1 LPS/ATP IL-1B secretion, AlphaLISA, 16 h; hits give low values; activity change, % at 57.5 µM; actives 4.7% (n = 360,000); in the data active = activity change below about -50%; inconclusive = mostly about -30% to -49%
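Secreted IL-1B measured by AlphaLISA bead assay after 16 h compound exposure of THP-1 cells; compounds (final up to 57.5 uM) added 1 h before LPS (250 ng/mL) and ATP (1.25 mM) stimulation; lower signal means less secretion.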
Active calls of the source: *; ? = inconclusive; / = not tested or not shown; [ ] = dose if it differs, or a comment. Unless noted, calls follow the shape of the dose curve; as a rule, active = well fitted curve in the direction sought with a large enough effect; inconclusive = small, poorly fitted or top-dose-only effect, or another doubt; inactive = no such curve, though single readings can be large; an effect the other way counts as inactive or inconclusive. Unless noted, % is scaled to controls: 0 for no effect and ±100 for the full control effect.

SMILES | HT1080 IDH1KD tx | TDP1 cell CPT | DT40 TDP1 no CPT | HT1080-NT tox | ELG1 DNA repair | IL-1B inflam inh
N#CCCN(C(=O)COC(=O)COc1ccccc1Cc1ccccc1)c1ccccc1 | -8% | -29% | -15% | 0% | ? | -7
OCC[C@@H]1C[C@H](O)[C@@H](O)[C@@]2(OCCCc3ccccc32)O1 | 7% | 2% | -2% | 5% | 2% | 12
Cc1cc(C)cc(OCCn2c(C3CC(=O)N(c4ccccc4Cl)C3)nc3ccccc32)c1 (stereo unspecified) | / | ? | 21µM* | / | / | /
O=C(NC1CCCCC1)OC1CC2CC1[C@H]1CCCCN1C2=O (stereo partly specified) | 4% | 5% | -12% | 12% | / | 20
CCN(CC)CCN(C(=O)CCS(=O)(=O)c1ccccc1)c1nc2cc3c(cc2s1)OCO3 | ? | 8.2µM* | 12µM* | -23% | -2% | ?
Cc1cccc2c(=O)c(-c3ccc4c(c3)OCO4)c(NC(=O)c3ccco3)oc12 | -12% | ? | -26% | -6% | 10µM* | 15
COc1cccc(NC(=O)Nc2nc(-c3ccc(OC)c(OC)c3)cs2)c1 | 7.3µM* | 18µM* | 7.3µM* | 12µM* | 4.1µM* | -104*
Cc1[nH]c2ccccc2c1C(=O)c1cc(Cc2ccccc2)sc1N | ? | ? | 16µM* | ? | / | -51*
Cc1ccc(CNC(=O)COCc2cc(-c3cccs3)on2)cc1 | / | ? | -26% | / | / | /
CCOC(=O)C(=CNc1cccnc1Oc1ccc(C)c2c1CCC2)C(=O)OCC | 8% | 15µM* | 21µM* | 13% | 15µM* | -15
N[C@](CC1c2ccccc2Oc2ccccc21)(C(=O)O)[C@H]1C[C@@H]1C(=O)O | / | -30% | -18% | / | / | /
CC(=O)C[C@H]1c2cc(F)ccc2S(=O)(=O)N1c1ccc(N(C)C)cc1 | -3% | 15µM* | 13µM* | -1% | / | 3
CCOC(=O)C1CCN(CC(O)COc2ccc(C(C)=O)cc2)CC1 (stereo unspecified) | 0% | 9% | -1% | 0% | 0% | 52
O=C1c2c(-c3ccc(Br)cc3)noc2CCN1Cc1cn(Cc2cccnc2)nn1 | -7% | ? | ? | -18% | / | 52
COc1ccc(CCNC(=O)c2nc(SCc3ccc(C)cc3)ncc2Cl)cc1OC | / | 12µM* | 10µM* | / | / | /
O=C(CSc1nc2ccccc2c(=O)[nH]1)Nc1ccc(S(=O)(=O)N2CCCC2)cc1 | ? | 16µM* | ? | ? | -18% | 38
Cc1cc(C)cc(C(=O)NCC(=O)OC(C)C(=O)N(C)c2ccccc2)c1 (stereo unspecified) | -1% | -4% | -16% | -2% | -19% | 13
Cc1ccc(S(=O)(=O)N/N=C/c2cc(Br)c(C)o2)cc1 | 15%[9.24 µM] | 16µM* | ? | 5% | -15% | 12
CC1=C(C(=O)Nc2ccccc2Br)C2(CCC(C)CC2)OC1=O (stereo unspecified) | / | 4% | -24% | / | / | /
CCOC(=O)c1c(NC(=O)c2ccc(S(=O)(=O)N3CCC(C)CC3)cc2)sc2c1CCN(C(C)C)C2 | / | 23µM* | 15µM* | / | / | /
CC1(C)[C@@H](OC(=O)CCC(=O)O)CC[C@]2(C)[C@H]3C(=O)C=C4[C@@H]5C[C@@](C)(C(=O)O)CC[C@]5(C)CC[C@@]4(C)[C@]3(C)CC[C@@H]12 | / | -12%[21.1 µM] | 1%[21.1 µM] | / | / | /
COc1ccc(CCCNC(=O)C2CCC(=O)N(CCc3cccc(F)c3)C2)cc1 (stereo unspecified) | -1% | 23µM* | ? | 1% | 2% | 1
CC(=O)Nc1ccc(NC(=O)COC(=O)COc2ccc3ccccc3c2)cc1 | -1% | 1% | 2% | 4% | 19% | 14
CC1CCCC(C)N1C(=O)COC(=O)c1ccc2c(c1)OCO2 (stereo unspecified) | -1% | -1% | 29µM* | -6% | ? | 13
O=C1c2ccccc2C(=O)C12OC2c1cccc2ccccc12 (stereo unspecified) | -4% | ? | ? | -20% | 4% | 11
SMILES | HT1080 IDH1KD tx | TDP1 cell CPT | DT40 TDP1 no CPT | HT1080-NT tox | ELG1 DNA repair | IL-1B inflam inh
CCOc1ccccc1CN1CCCC(CNS(=O)(=O)c2ccc(OC)cc2)C1 (stereo unspecified) | -1% | ? | ? | 0% | 7% | -5
CC(=O)c1cccc(NC(=O)C2CCCN(S(=O)(=O)c3ccc(F)cc3)C2)c1 (stereo unspecified) | -12% | ? | ? | -2% | ? | -19
COc1ccccc1N1CCN(c2ccc(=O)n(CC(=O)O)n2)CC1 | / | 3% | -16% | / | / | /
O=[N+]([O-])c1ccc(SCCc2ccncc2)cc1 | 2% | ? | 21µM* | 4% | ? | -5
c1ccc(-c2nnc(N3CCOCC3)nc2-c2ccccc2)cc1 | -3% | 16µM* | ? | 3% | -9% | -9
O=c1cc(-c2ccccc2)[nH]n2cnnc12 | 8% | 36% | 3% | 1% | 17% | 51
CCCCn1nnnc1C(c1cc2ccccc2o1)N1CCCN(C(=O)OC(C)(C)C)CC1 (stereo unspecified) | -28% | ? | ? | ? | / | -19
CN(C)CCNC(=O)c1sc2nc(-c3ccccc3)cc(C(F)(F)F)c2c1N | 18µM* | ? | 16µM* | 23µM* | 0% | -99*
CC(C)(C)c1ccc(C(=O)O)c(C(=O)c2ccc(C(=O)O)cc2)c1 | 15% | -16% | ? | -6% | 18% | -1
CCOC(=O)c1c(NC(=O)C(NCCN(C)C)c2ccccc2)sc2c1CCCC2 (stereo unspecified) | 18µM* | 0.65µM* | 2.1µM* | ? | -2% | -108*
CCN(c1cccc(C)c1)S(=O)(=O)c1c(C)nc2sc(C)cn2c1=O | / | ? | -23% | / | / | /
COc1ccc2c(c1)C(CC(C)=O)N(c1ccc(-c3cccs3)cc1)C(c1ccsc1)=C2 (stereo unspecified) | -15% | 3.7µM* | 4.6µM* | -14% | / | -1
COc1cccc(Sc2nc(-c3ccccc3)ncc2S(C)(=O)=O)c1 | -7% | -6% | -30% | 2% | ? | 3
CCC1CCCCN1S(=O)(=O)c1ccc(C(=O)Nc2sc3c(c2C(=O)NC)CCC3)cc1 (stereo unspecified) | / | 21µM* | 16µM* | / | / | /
Cc1ccc(CN2CCc3nc(SCC(=O)Nc4cccc(C)c4C)[nH]c(=O)c3C2)cc1 | / | 2% | -5% | / | / | /
COc1ccc(CC(=S)N2CCOCC2)cc1 | 12% | ? | 18µM* | 13% | 20% | 40
Cc1ccc2c(CC(=O)NCc3ccco3)coc2c1C | 7.3µM* | 13µM* | 12µM* | 5.2µM* | ? | 60
CC(C)(C)C(=O)Nc1ccc2c(c1)OCCOCCOc1cc(NC(=O)C(C)(C)C)ccc1OCCOCCO2 | 22% | -9% | -29% | 14% | 7.3µM* | ?
CCC(C)(C)n1nnnc1CN(Cc1cc2cc(OC)ccc2[nH]c1=O)C1CCCC1 | -25% | ? | ? | -19% | ? | -53*

Bioassay records as filed in PubChem.
